From the supplement of paper PMC6555819

How the values were obtained:
Assay in all cases: PBM binding z-score (relative to random genomic background probes); higher = stronger binding; sequences stand for … in GC…GCGATTGACAGCGTAGAATGAAGG
[1] = test system: PPARg:RXRa DBDmut IVT, anti-RXR (DBD mutation: RXRa K156A/R161A, NR concentration 270 nM, RXRa partner concentration 90 nM)
Summary of the method: (§1)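 Binding z-scores take random background probes as their reference. They come from custom Agilent 4×180K protein-binding microarrays incubated 1 h with ligand-free nuclear receptor dimers, with antibodies against each partner (one per run) detecting binding. Scanned fluorescence was regression-normalized.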

[2] = test system: PPARg:RXRa IVT, anti-PPARg (NR concentration 270 nM, RXRa partner concentration 90 nM)
Summary of the method: as §1

[3] = test system: PPARg DBDmut:RXRa IVT, anti-PPARg (DBD mutation: PPARg1 K132A/R137A, NR concentration 270 nM, RXRa partner concentration 90 nM)
Summary of the method: as §1

[4] = test system: PPARg DBDmut IVT, anti-PPARg (DBD mutation: PPARg1 K132A/R137A, NR concentration 270 nM)
Summary of the method: as §1

[5] = test system: PPARg homodimer (NR concentration 180 nM)
Summary of the method: as §1

[6] = test system: PXR:RXRa (NR concentration 270 nM, RXRa partner concentration 90 nM)
Summary of the method: as §1

[7] = test system: PXR homodimer (NR concentration 270 nM)
Summary of the method: as §1

[8] = test system: RARa:RXR (NR concentration 270 nM, RXRa partner concentration 90 nM)
Summary of the method: as §1

[9] = test system: RARa homodimer (NR concentration 270 nM)
Summary of the method: as §1

[10] = test system: RARb:RXRa (NR concentration 270 nM, RXRa partner concentration 90 nM)
Summary of the method: as §1

[11] = test system: RARb homodimer (NR concentration 270 nM)
Summary of the method: as §1

[12] = test system: RARg:RXRa (NR concentration 270 nM, RXRa partner concentration 90 nM)
Summary of the method: as §1

[13] = test system: RARg homodimer (NR concentration 270 nM)
Summary of the method: as §1

[14] = test system: RXRa DBDmut IVT, anti-RXR (DBD mutation: RXRa K156A/R161A, NR concentration 90 nM)
Summary of the method: as §1

[15] = test system: RXRa homodimer (NR concentration 180 nM)
Summary of the method: as §1

[16] = test system: THRa:RXRa (NR concentration 90 nM, RXRa partner concentration 90 nM)
Summary of the method: as §1

[17] = test system: THRa homodimer (NR concentration 90 nM)
Summary of the method: as §1

[18] = test system: VDR:RXRa (NR concentration 270 nM, RXRa partner concentration 90 nM)
Summary of the method: as §1

[19] = test system: VDR homodimer (NR concentration 270 nM)
Summary of the method: as §1

Sequence	PBM binding z-score [1]	PBM binding z-score [2]	PBM binding z-score [3]	PBM binding z-score [4]	PBM binding z-score [5]	PBM binding z-score [6]	PBM binding z-score [7]	PBM binding z-score [8]	PBM binding z-score [9]	PBM binding z-score [10]	PBM binding z-score [11]	PBM binding z-score [12]	PBM binding z-score [13]	PBM binding z-score [14]	PBM binding z-score [15]	PBM binding z-score [16]	PBM binding z-score [17]	PBM binding z-score [18]	PBM binding z-score [19]
CTCTAAAGGTCGTGCTCAGGTGAGTATACCAAAC	1.12	2.17	0.717	0.316	1.58	3.09	-0.0495	4.14	-0.0895	3.93	2.96	5.08	3.88	2.33	4.64	4.37	1.31	3.27	1.37
GGAACCAGGGCAAAGTTGATAGCATCTGTCGACG	4.31	4.92	0.131	1.82	1.1	0.754	0.639	0.798	0.36	2.22	1.67	1.34	1.41	1.03	1.12	1.18	0.549	0.607	0.747
TCTAGCAGGCCAGAGGGTTACTCAAGAGGTACGG	0.735	-0.175	-1.35	-1.09	-0.477	-0.175	-0.868	-0.0112	-0.732	0.213	-0.00314	0.101	0.0155	-0.179	0.47	-0.0959	-1.11	-0.176	-0.658
TCGAGTAGGTTAGTTGGGGCATTCAGCCAACATA	2.05	1.73	-0.651	-0.228	0.105	-0.283	-0.15	0.117	-0.0281	0.529	0.525	-0.065	-0.0945	0.0825	-0.226	1.01	-0.251	0.811	-0.0385
CGGCCAAGGTCAAGGTCAGTGAAAGAGACTCGAA	3.44	4.67	0.246	-0.532	3.93	5.02	0.799	5.17	1.18	5.71	5.16	6.85	7.69	3.48	6.81	4.33	2.89	4.68	2.95
CCAAGTTGGTCAGGAGGTCACACACCGGATATGA	2.06	3.44	0.859	0.385	2.39	4.24	0.876	4.41	0.729	3.8	4.38	5.05	4.59	1.39	4.6	3.5	1.96	4.08	2.65
GGAACGAGGGCAAGTTTATAGCAGAGTTTGATGG	3.91	2.81	0.157	-0.37	0.767	1.13	1.44	0.25	-0.0736	2.6	1.78	1.5	2.19	2.62	0.81	1.07	0.0695	1.32	2.89
AGTCAAAGTTCAGGACGAGGTTACGTAAAGCACG	-0.0298	2.22	0.501	0.266	2.73	4.73	2.59	4.38	1.13	4.46	3.96	5.81	5.25	3.2	4.19	3.92	1.81	4.6	3.15
GCTATTAGTCGAAAGGGCAACCGAATGATTCTCG	0.549	0.458	0.65	0.0546	0.852	0.446	-0.0421	0.942	0.125	2.07	2.08	1.09	1.5	0.643	0.86	0.548	-0.36	0.247	0.289
TCTATTAGTTGAAGGGCCACCGACGAGTCCGTTT	2.33	0.338	0.273	0.346	1.31	0.576	0.557	0.817	1.15	1.07	0.971	0.277	0.128	1.69	0.47	0.074	0.396	0.591	1.35
CCTTACGGGTCATGAGGTTATAGCACGACGAGCG	3.29	4.22	1.38	0.99	3.37	4.44	0.345	5.82	1.27	4.11	3.4	5.79	4.57	1.85	6.48	3.62	0.938	4.92	1.91
CCAGACAGGTGAGAAGGTCACTCAGCCTCGATTA	1.76	2.14	-0.281	-1.25	3.61	3.25	1.11	4.09	2.83	3.58	4.12	4.65	3.85	0.8	3.76	2.46	0.916	2.66	1.36
AGAAAGAGGGCAATGAGTTGATAGCACGGGTGGC	2.75	1.6	0.0853	0.306	0.658	1.84	4.38	0.758	0.0375	2.46	1.65	1.64	2.08	1.7	1.07	0.681	-0.101	5.59	3.05
TCAGCTAGGTCAGTTGGTCAGCTAACGAGCTGCC	2.84	2.65	-0.243	0.225	-0.166	0.0327	-1.06	0.304	-0.936	3.31	2.61	2.79	3.45	0.986	0.749	0.928	-0.339	0.211	-0.91
GTACCAAGGTGAATAGGTTGTTGATGAGTAGGCG	1.75	2.2	0.246	0.502	0.999	0.105	0.241	0.634	1.32	1.36	0.824	1.07	0.763	0.247	0.717	1.55	0.782	1.38	0.391
GCGACTGGGGCAAAGCAGGTTACCATCAGGTTGG	3.88	3.6	-0.221	-0.906	0.147	0.343	-0.136	0.899	-1.19	0.889	0.97	0.227	0.303	-0.245	0.557	2.72	-0.213	-0.194	-0.458
GACACAGGGTCAAGGCCAGAGTACGCGTATTGAT	2.25	3.61	0.42	-0.363	1.5	3.91	0.315	4.77	0.257	4.41	3.64	5.52	5.02	2.59	6.19	3.64	0.875	4.36	2.13
ATCTCTAGGTAAAGTTCAGTGATAGATCGATAGA	2.28	2.44	1.4	1.48	1.9	1.92	1.96	1.35	1.69	2.71	2.44	2.15	2.58	1.56	1.42	1.2	0.236	1.47	2.09
ATCTCTAAGTAAAGTTCAGTGAAAGATCGATAGA	0.19	0.648	1.26	1.06	1.44	2.03	1.8	1.34	1.77	2.63	2.32	1.98	2.42	1.71	1.26	0.85	-0.131	1.67	2.32
GCTAGCAGACCATTTGGGTCACTCAATGACGGGC	0.216	0.941	-0.491	-0.941	-0.202	0.0959	-0.826	0.598	-0.667	0.935	1.42	0.72	0.826	-0.303	0.514	1.38	0.434	-0.0299	-0.19
CGTCATAGTTCAAGGTAACGTAACAGAAAGCAGC	0.329	0.799	0.676	1.29	1.19	1.39	0.511	1.43	0.512	3.34	2.2	2.96	3.42	2.26	1.99	2.32	1.16	1.3	0.917
AGTCAAAGTTCAGGACGAGTTAACGTAAAGCACG	-0.151	1.53	0.0233	0.458	1.18	3.59	1.43	2.4	1.1	4.21	3.1	4.4	4.71	2.71	3.19	2.57	0.422	2.96	2.59
TAGCCTATGTCAGATCGGGCCAGTATACGCTATA	-0.342	-0.424	-0.269	-0.692	-1.19	-0.323	-0.853	0.184	-0.755	0.0129	-0.337	-0.0162	-0.00722	-0.495	-0.0681	1.45	-0.592	-0.407	-0.48
GGAACGAGGGCAAGTTGATCGCAGAGTTTGATGG	3.49	2.88	0.162	-0.887	-0.254	0.576	-0.0478	0.607	-0.361	2.51	1.5	1.49	1.89	2.28	0.723	1.2	-0.251	0.673	1.58
ATCTCTAGATAACCAAGTTCAGTGAATGCCGAAC	-0.316	0.0781	0.627	0.782	0.44	1.1	1.09	0.424	0.885	0.556	1.07	0.446	0.535	0.852	0.659	0.42	0.172	1.16	2.11
CCTACTGGGCCGCGAAAGGTCATTGATTCAGTGA	2.81	3.04	-1.14	-0.345	3.03	5.13	1.47	5.27	0.0232	3.81	4.47	4.49	3.88	0.701	5.19	3.25	0.433	3.74	2.12
TAGCCTAGGTCATGCGGGCAAGTATAGTGTCGGC	1.66	3.02	0.235	-0.248	1.39	1.45	-0.333	2.21	0.228	3.83	3.16	4	4.38	0.563	3.03	2.89	0.9	2.21	0.528
